Here are results for 28 compounds from PubChem BioAssay.

The subject of this assay is Human papillomavirus type 1a protein E7 (residues 44-93). Description: HPV1a E7 fragment binders on microarrays, primary screen, biochemical, small-molecule microarray, residues 44-93, 635 nm fluorescence (AID 1108).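 Further: E7 fragment applied at 1 µg/mL in TBST for 1 h at 4 C; score combines spot fluorescence with its signal to noise ratio.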 The settings on record: small-molecule microarray binding, fluorescence 635 nm; higher = more signal.
With `C=C1C(=O)C=C2CN(C(=O)c3ccccc3)[C@@](Cc3ccc(OC)cc3)(C(=O)OC)[C@@H]12`, the composite z-score was determined as 1.43.

In turn, `COC(=O)[C@@]1(Cc2ccc(F)cc2)[C@H]2c3cc(C(=O)N(C)C)n(C)c3C[C@H]2CN1C(=O)c1ccccc1` displayed a composite z-score of 0.0469.

Turning to `COCCCNC(=O)[C@@]1(CCS(=O)(=O)c2ccccc2)COC(c2ccc(OCCCO)cc2)=N1`, the composite z-score amounted to 0.0612.

The compound `CO[C@H]1O[C@H](CO)[C@@H](OC(=O)Nc2ccc3c(c2)OCO3)[C@H](OC(=O)Nc2ccccc2-c2ccccc2)[C@H]1OC(=O)Nc1ccccc1-c1ccccc1` showed a composite z-score of 1.08.

As to `NC(=O)N1C(=O)C2C(C1=O)C1C=C(CCCO)C2C(C2CC2)N1Cc1sc2ccccc2c1Cl` (stereo not drawn), the composite z-score came to 0.173.

Turning to `C=CC[C@@]1(C(=O)OC)N=C(c2ccc(OCCCO)cc2)O[C@@H]1c1ccccc1N=[N+]=[N-]`, the composite z-score was determined as 1.48.

As for `C=CCC(OC(C)=O)[C@@H]1[C@@H](N(Cc2ccc(-c3ccccc3)cc2)C(=O)c2cccc3ccccc23)c2cc(OCCCO)ccc2N1C(=O)Cc1ccc(OC)cc1` (stereo partly drawn), the composite z-score was -0.69.

`CCOc1cc(C(O)C2C=CC3C(=O)N(c4ccccc4)C(=O)C3N2Nc2ccccc2F)ccc1O` (stereo not drawn) registered a composite z-score of 0.357.

For `C=CCC(OC(C)=O)[C@@H]1[C@@H](N(Cc2cc3ccccc3o2)C(=O)c2cccc3ccccc23)c2cc(OCCCO)ccc2N1C(=O)c1ccc2ccccc2n1` (stereo partly drawn), the composite z-score was 0.193.

Take `COc1ccc(C(O)C2C=CC3C(=O)N(C)C(=O)C3N2N(c2ccccc2)c2ccccc2)cc1` (stereo not drawn): the composite z-score is -1.14.

Compound `O=C1O[C@@H](c2ccccc2)[C@@H](c2ccccc2)N2[C@@H](c3ccc(OCCO)cc3)[C@]3(C(=O)Nc4ccc(C#CC5(O)CCCCCC5)cc43)[C@@H](C(=O)Nc3nc4ccccc4s3)[C@H]12` gave a composite z-score of 1.44.

`COCCOC(=O)N1C(=O)[C@@]2(c3cc(C#CCCO)ccc31)[C@H](C(N)=O)[C@H]1C(=O)O[C@H](c3ccccc3)[C@H](c3ccccc3)N1[C@@H]2c1ccccc1OCCO` displayed a composite z-score of 0.99.

`CC1CC/C=C\[C@H]2OC34C=CCN(C(C)(C)C)C(=O)[C@H]3N(CCCO)C(=O)[C@@H]4C2C(=O)O1` (stereo partly drawn): the composite z-score was -0.0793.

`COc1ccc([Si](C)(C)[C@H]2[C@H](CC(=O)N3Cc4ccccc4C[C@H]3CO)O[C@@]3(C(=O)N(C)c4ccccc43)[C@@H]2C)cc1` showed a composite z-score of 1.42.

Regarding `Cc1ccc(S[C@]2(C(=O)NCCCN(C)C)CC(=O)N(C3Cc4ccccc4C3)[C@@H]2c2ccc(CO)cc2I)cc1`, the composite z-score turned out to be 0.257.

In turn, `O=C1O[C@H](c2ccccc2)[C@H](c2ccccc2)N2[C@H]1[C@@H](C(=O)N1CCN(c3ncccn3)CC1)[C@]1(C(=O)Nc3ccc(C#CCCO)cc31)[C@H]2c1ccc(O)cc1` displayed a composite z-score of 1.08.

`[N-]=[N+]=Nc1ccccc1C[C@]1(C(=O)N2CCOCC2)N=C(c2ccc(OCCCO)cc2)O[C@H]1c1ccccc1N=[N+]=[N-]` registered a composite z-score of 1.29.

The compound `COc1ccc(C(=O)Nc2ccc(CN3C(=O)[C@@]4(O[C@@H](CCn5cc(CCO)nn5)[C@H]([Si](C)(C)c5ccc(OC)cc5)[C@H]4C)c4ccccc43)cc2)cc1` had a composite z-score of 1.33.

As to `NC(=O)NCC#Cc1ccc2c(c1)[C@]1(C(=O)N2)[C@H](c2ccc(OCCO)cc2)N2[C@H](c3ccccc3)[C@H](c3ccccc3)OC(=O)[C@H]2[C@@H]1C(=O)NC[C@H](O)c1ccccc1`, the composite z-score was found to be 1.01.

Regarding `O=C1[C@H]2C=C(I)[C@H](C[C@@H]2c2ccccc2)[C@@]12CO2`, the composite z-score was -0.0983.

The compound `CC(C)NC(=O)[C@@H]1c2ccccc2C(=O)N(Cc2ccc(OC(F)(F)F)cc2)[C@H]1c1ccc(CO)cc1` registered a composite z-score of 0.973.

`COc1ccc([Si](C)(C)[C@H]2[C@H](CC(=O)N3Cc4ccccc4C[C@H]3CO)O[C@@]3(C(=O)N(c4ccccc4)c4ccccc43)[C@@H]2C)cc1` showed a composite z-score of 1.35.

Compound `CC(C)(C)N1CC=CC23O[C@@H]4/C=C\CCCOC(=O)C4[C@H]2C(=O)N(CCCO)[C@@H]3C1=O` (stereo partly drawn) returned a composite z-score of -0.751.

In turn, `O=C1C2C=CC(C(O)c3ccc([N+](=O)[O-])cc3)N(Nc3ccccc3F)C2C(=O)N1c1ccccc1` (stereo not drawn) yielded a composite z-score of 0.395.

`COc1ccccc1CN1C(=O)c2ccccc2[C@](Cc2ccccc2I)(C(=O)NCC(C)C)[C@@H]1c1ccc(CO)cc1` gave a composite z-score of -0.237.

Compound `C=C(CCCC)/C(=C/C[C@H](OC(=O)c1ccncc1)c1ccc(OCCO)cc1)c1cnc2ccccc2c1` had a composite z-score of -0.38.

Compound `CCCC[C@H]1C[C@@H]1[C@@H]1N(C(C)=O)[C@H](c2cccc(OC)c2)CC12CC2` gave a composite z-score of -0.223.

`O=C1O[C@H](Cc2ccccc2)[C@@H]2[C@H]3C=CCCC=C3CN2[C@H]1Cc1ccc(O)cc1` came in with a composite z-score of -1.94.
